# Shown are actives, neighbours in structure and some others; about 2.2% of the full set was active somewhere.
# BaF3 tox – parental Ba/F3 viability inhibition as JAK2V617F counter-screen | CellTiter-Glo ATP luminescence | actives 1.1% (n = 220,000) | inhibition, % at 5.6 µM | AID 1486;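 active means inhibition above a per-campaign cutoff, the mean inhibition of all tested compounds plus 3 SD, cut at about 27% in these data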
# IEC-6 cytotox – counter-screen for KLF5 inhibitors: cytotoxicity in IEC-6 cells; IEC-6 cytotoxicity, luminescence viability; inhibition, % at 5 µM; actives 0.78% (n = 290,000); in the data active means inhibition above about 22%
# APP transl inh – APP translation inhibition; AID 1285; SH-SY5Y APP 5'UTR-luciferase reporter, luminescence; inhibition, % at 2 µM; actives 0.82% (n = 190,000);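 active means inhibition above a set limit, derived from the sample mean plus 3 SD, cut at about 45% in these data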
# aSyn UTR inh – MLPCN primary screen, SNCA 5' untranslated region | alpha-synuclein 5'UTR reporter, inhibitor activity | inhibition, % (tested at 7.5 µM) | actives 0.82% (n = 300,000); in the data active means inhibition above about 60%;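 further: H4 neuroglioblastoma cells stably carrying SNCA 5'UTR luciferase fusion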
# Ba/F3 V617F tox – loss of viability in JAK2V617F-driven Ba/F3 cells. Ba/F3 EpoR-JAK2V617F viability, ATP luminescence. inhibition, % at 5.6 µM. actives 1.1% (n = 220,000);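 active means inhibition above the campaign mean plus 3 SD over all tested compounds, cut at about 24% in these data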;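 further: cytokine-independent growth of Ba/F3 cells driven by EpoR plus mutant JAK2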
# KLF5 inhibitor – suppresses KLF5 promoter-driven expression | DLD-1 KLF5 promoter-luciferase reporter, luminescence | AID 1700 | actives 0.23% (n = 290,000) | inhibition, % at 5 µM;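 active means inhibition above a per-plate limit of that plate's mean compound inhibition plus 3 SD, cut at about 60% in these data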;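 further: higher means less KLF5 promoter-driven luciferase light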
# BaF3 tox 2 – parental Ba/F3 viability inhibition for JAK2V617F counter-screen. shares compounds with Ba/F3 V617F tox. CellTiter-Glo luminescence; cells kept alive by added IL-3. inhibition, % at 5.6 µM. actives 31% (n = 580). AID 1520;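 active means cell growth inhibition above the hit limit set in the earlier mutant JAK2 cell screen, cut at about 27% in these data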
# JAK2V617F conf – confirmation: loss of viability in JAK2V617F-dependent Ba/F3 cells | shares compounds with Ba/F3 V617F tox | inhibition, % at 5.6 µM | Ba/F3 EpoR-JAK2V617F viability, CellTiter-Glo luminescence | actives 66% (n = 580);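 active means mean inhibition above the hit cutoff derived in the earlier primary screen, cut at about 25% in these data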;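 further: higher means lower luminescence from reduced cell ATP and viability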
# Numbers stand for hits; – = inactive; · = no result shown.
SMILES,BaF3 tox,IEC-6 cytotox,APP transl inh,aSyn UTR inh,Ba/F3 V617F tox,KLF5 inhibitor,BaF3 tox 2,JAK2V617F conf
Cc1cc(C)nc(/N=C(\N)Nc2ccc(OCc3ccccc3)cc2)n1,–,–,–,–,34,–,–,39
c1ccc(CCCCNCC2COc3ccccc3O2)cc1 (stereo unspecified),–,–,–,–,–,–,·,·
CC(C)(C)SCCNS(=O)(=O)c1ccccc1,–,–,–,–,99,–,–,–
Cc1nc(Nc2ccc3c(c2)OCCO3)c2oc3ccccc3c2n1,–,–,–,–,59,–,–,–
C=C1C(=O)[C@@]23[C@H](O)C[C@@H]4C(C)(C)CC[C@H](O)[C@]4(C)[C@@H]2C[C@H](O)[C@@H]1[C@H]3O,73,–,–,–,62,–,·,·
Oc1ccc(Cl)cc1CNc1ccc(Br)cn1,–,–,–,–,27,–,–,31
CCOC(=O)c1cc(=O)[nH]c2ccccc12,–,–,–,–,–,–,·,·
CCN(CC)CCn1nc(C)nc1-c1ccccc1O,–,–,–,–,–,–,·,·
CCCOc1nc2ccccc2cc1/C=C/C(=O)O,–,–,–,–,–,–,·,·
O=C(CSc1nnnn1-c1ccc(F)cc1)c1ccc(O)c(O)c1,–,–,–,–,32,–,–,80
Cc1ccc(C(=O)n2c(N)nc3ccccc32)cc1,–,–,–,81,51,–,–,–
CCCCN(CC)Cc1ccc(CNC(=O)Nc2ccc(Cl)cc2)o1,–,–,–,–,47,–,–,42
COc1cc(/C=C2\SC(=S)N(Nc3ccccc3)C2=O)ccc1O,–,–,–,–,–,–,·,·
O=C1OCC2=C1C(c1ccc3c(c1)OCO3)Sc1ccccc1N2 (stereo unspecified),–,–,–,–,–,–,·,·
COc1ccc2nc(NC(=O)CN3CCOCC3)sc2c1,–,–,–,–,83,–,–,–
Cc1ccc(O)c(NC(=O)C2CCCCC2)c1,–,–,·,–,25,–,–,50
Cc1cc(SCC(=O)N/N=C/c2ccc(O)c(O)c2)c(C)cc1Br,–,–,–,–,44,–,–,85
O=C(O)c1ccc(N/N=C/c2ccc(-c3ccc(Cl)cc3Cl)o2)cc1,–,–,·,–,30.5,–,45.1,33.4
Cc1cc(C)c2c(c1)/C(=c1/sc3n(c1=O)CN(c1ccccc1)CN=3)C(=O)N2,–,–,·,–,–,–,·,·
Cc1ccc(C(=O)c2c(C)oc3c2C(=O)C(=O)c2ccccc2-3)cc1,–,–,–,–,27,–,–,33
CN(Cc1ccccc1)C(=O)COC(=O)c1ccc(Cl)c(N)c1,–,–,–,–,94.0,–,–,–
Cc1ccc(Cl)cc1N1CCN(CC(=O)NC2CCCc3ccccc32)CC1 (stereo unspecified),–,–,–,–,58.5,–,–,–
CCCNC(=O)c1nnsc1S(=O)c1ccc(Cl)cc1 (stereo unspecified),–,–,94,–,55,–,42,99
O=C(CC1Oc2ccccc2NC1=O)NCc1ccccc1 (stereo unspecified),–,–,–,–,–,–,·,·
O=C1C=CC(=O)N1CCNc1ncc(C(F)(F)F)cc1Cl,–,–,74,–,48,–,–,82
SMILES,BaF3 tox,IEC-6 cytotox,APP transl inh,aSyn UTR inh,Ba/F3 V617F tox,KLF5 inhibitor,BaF3 tox 2,JAK2V617F conf
c1coc(CNc2nc3ccccc3s2)c1,·,–,·,–,·,–,·,·
O=C(NCCCN1CCCCC1)c1ccc(CS(=O)c2ccc(F)cc2)o1 (stereo unspecified),·,–,·,–,·,–,·,·
O=C(Nc1nc2ccsc2c(=O)s1)c1ccc(Cl)cc1,–,–,·,–,–,–,·,·
Cn1c(NC(=O)C[n+]2cc(-c3ccc(Cl)cc3)n3c2CCC3)cc(=O)n(C)c1=O,–,–,–,–,–,–,·,·
CCN1CCN(Cc2ccc(NC(=O)c3ccc(C)c(NC(=O)c4ccc5n[nH]nc5c4)c3)cc2C(F)(F)F)CC1,·,·,·,–,·,·,·,·
Cc1ccc(S(=O)(=O)NC(c2ccccc2)C(C)C(=O)n2nc(C)cc2C)cc1 (stereo unspecified),–,–,–,–,64,–,–,–
Cc1ccc(Nc2nc(-c3ccc(O)c(O)c3)cs2)nc1,–,–,–,–,92,–,95,99
O=C(CSc1ccc2ccccc2c1Br)Nc1cccc(S(=O)(=O)NC2=NCCCCC2)c1,–,–,–,64.1,32.6,–,–,75.5
O=C1N=C(N2CCOCC2)S/C1=C/c1ccc(-c2ccc(F)cc2)o1,–,–,–,–,–,–,·,·
COc1ccccc1NC(=O)C1C2CCCCC21 (stereo unspecified),–,–,–,–,94,–,–,–
CCOc1cc(Br)ccc1S(=O)(=O)NCc1ccccc1,–,–,–,–,101,–,–,–
CCN1CCN(C(=S)c2ccc(-c3ccccc3)cc2)CC1,–,–,–,66,–,–,·,·
CC1CCC(NC(=O)CCNC(=O)c2ccc(Br)cc2)CC1 (stereo unspecified),·,·,·,–,·,·,·,·
Cc1nc2ccccc2cc1OCc1ccccc1,–,–,–,–,–,–,·,·
Cc1cc(NC(=S)N(Cc2cccc(Br)c2)CC2CCC(C(=O)O)CC2)ccc1Cl (stereo unspecified),–,–,–,–,29.2,–,27.4,37.9
Cc1ccc(/C=N/NC(=S)NC(C)C)o1,–,–,72,–,–,–,·,·
Cc1oc2c(O)c(O)ccc2c(=O)c1-c1cnn(-c2ccccc2)c1,–,–,–,–,45.4,–,–,99.4
COc1ccc(Nc2nc(N3CCCC3)nc3ccccc23)c(OC)c1,–,–,–,–,46.9,–,–,–
Clc1ccc(CN2C3=NCCCN3c3ccccc32)c(Cl)c1,·,–,·,–,·,–,·,·
O=C(CCNC(=O)c1ccccc1)OCC(=O)c1ccccc1,–,–,–,–,–,–,·,·
COc1ccc(Cn2c(C3CCCCC3)nc3c(c(=O)c4ccccc4n3C)c2=O)cc1,–,–,·,–,–,–,·,·
O=c1cc(NCc2ccccc2)[nH]c(=O)[nH]1,·,·,·,–,·,·,·,·
O=C(O)c1ccc(Cl)c(S(=O)(=O)Nc2ccccc2C(=O)Nc2ccc(Cl)cc2)c1,·,–,·,–,·,–,·,·
CCOc1ccc(C(=O)C(CN2CCOCC2)c2ccccc2)cc1 (stereo unspecified),–,–,67,–,59,–,–,98
CC(Sc1nnc2ccccn12)C(=O)Nc1ncc(Cl)cc1Cl (stereo unspecified),–,–,–,–,–,–,·,·
O=C(N=C1N=C2C=CC=CN2Cc2ccccc21)c1ccc(S(=O)(=O)N2CCOCC2)cc1,–,–,–,–,–,–,·,·
Cc1cc(SCC(=O)Nc2cccc(S(=O)(=O)NC3=NCCCCC3)c2)c(C)cc1Br,–,–,–,–,26,–,–,31
Cc1ccc(NC(=O)C2=C(c3ccccc3)S(=O)(=O)CCS2(=O)=O)cc1,–,–,93,–,71,–,40,99
CCCc1ccc(C(=O)NNc2ccc(F)cc2)cc1,–,–,·,–,93.2,–,–,–

# Source: PubChem BioAssay
